# According to PubChem BioAssay AID1159580 (chemical genetic matrix, 2015):
# In all, about 5,500 compounds went through this assay and about 2,000 (36%) were called active. About 18% were inconclusive and are not listed. The list shows a part of the results. A number with no mark means an inactive call. Cut-off read from the data, not from the text of the source: active = normalized growth mostly below about 0.91 (no sharp cut-off); inconclusive = no clear call, values can overlap the other calls; inactive = mostly above about 0.92.
# Assay: chemical genetic growth profiling, strain panel (AID 1159580);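 note: tested at 20 µM; growth read once vehicle control cultures reached saturation at 30 °C; 1 = growth at the plate median or of vehicle wells; lower values mean less growth of the strain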
# Settings: S. cerevisiae deletion strains, growth OD
smiles,measurement,setting,value
O=C1[O][Bi][O]c2ccccc21,normalized growth,"locus YAL021C, strain ccr4, hits give low values",1.06
same,normalized growth,"locus YAL026C, strain drs2, hits give low values",1.05
same,normalized growth,"locus YAL030W, strain snc1, hits give low values",0.972
same,normalized growth,"locus YBL061C, strain skt5, hits give low values",1.04
same,normalized growth,"locus YBR009C, strain hhf1, hits give low values",0.981
same,normalized growth,"locus YBR023C, strain chs3, hits give low values",1.05
same,normalized growth,"locus YBR171W, strain sec66, hits give low values",1.07
same,normalized growth,"locus YBR231C, strain swc5, hits give low values",1.02
same,normalized growth,"locus YBR279W, strain paf1, hits give low values",0.932
same,normalized growth,"locus YCL011C, strain gbp2, hits give low values",0.966
same,normalized growth,"locus YCL016C, strain dcc1, hits give low values",1.04
same,normalized growth,"locus YCL061C, strain MRC1, hits give low values",1.05
same,normalized growth,"locus YCL069W, strain vba3, hits give low values",1.06
same,normalized growth,"locus YCR088W, strain abp1, hits give low values",1.07
same,normalized growth,"locus YDL005C, strain med2, hits give low values",1.05
same,normalized growth,"locus YDL040C, strain nat1, hits give low values",1.03
same,normalized growth,"locus YDR001C, strain nth1, hits give low values",1.03
same,normalized growth,"locus YDR069C, strain doa4, hits give low values",0.944
same,normalized growth,"locus YDR137W, strain rgp1, hits give low values",1
same,normalized growth,"locus YDR159W, strain sac3, hits give low values",0.954
same,normalized growth,"locus YDR195W, strain ref2",1.3 [resistant] (active)
same,normalized growth,"locus YDR297W, strain sur2, hits give low values",0.94
same,normalized growth,"locus YDR334W, strain swr1, hits give low values",1.05
same,normalized growth,"locus YDR335W, strain msn5, hits give low values",1.04
same,normalized growth,"locus YDR392W, strain spt3, hits give low values",1.03
same,normalized growth,"locus YEL003W, strain gim4, hits give low values",1.03
same,normalized growth,"locus YEL037C, strain rad23, hits give low values",1.03
same,normalized growth,"locus YEL061C, strain CIN8 (second series), hits give low values",1.02
same,normalized growth,"locus YER015W, strain faa2, hits give low values",0.951
same,normalized growth,"locus YER016W, strain bim1, hits give low values",1.05
same,normalized growth,"locus YER111C, strain swi4, hits give low values",1.02
same,normalized growth,"locus YER155C, strain BEM2 (second series), hits give low values",0.997
same,normalized growth,"locus YFR010W, strain ubp6, hits give low values",1.11 [resistant] (active)
same,normalized growth,"locus YGL167C, strain pmr1, hits give low values",1.03
same,normalized growth,"locus YGL173C, strain kem1, hits give low values",0.416 (active)
same,normalized growth,"locus YGL227W, strain vid30, hits give low values",1.05
same,normalized growth,"locus YGL240W, strain doc1, hits give low values",1.13 [resistant] (active)
same,normalized growth,"locus YGL253W, strain hxk2, hits give low values",1.05
same,normalized growth,"locus YHR013C, strain ard1, hits give low values",1.02
same,normalized growth,"locus YHR027C, strain rpn1, hits give low values",0.904 (active)
same,normalized growth,"locus YHR030C, strain SLT2, hits give low values",0.996
same,normalized growth,"locus YHR079C, strain IRE1, hits give low values",0.985
same,normalized growth,"locus YHR142W, strain chs7, hits give low values",1.08
same,normalized growth,"locus YJL092W, strain hpr5, hits give low values",1.06
same,normalized growth,"locus YJL095W, strain BCK1 (second series), hits give low values",0.914 (active)
same,normalized growth,"locus YJL095W, strain BCK1, hits give low values",1.02
same,normalized growth,"locus YJL115W, strain asf1, hits give low values",1.03
same,normalized growth,"locus YJL129C, strain trk1, hits give low values",1.05
same,normalized growth,"locus YJL154C, strain vps35, hits give low values",1.04
same,normalized growth,"locus YJL164C, strain tpk1, hits give low values",0.732 (active)
same,normalized growth,"locus YJL166W, strain qcr8, hits give low values",0.937
same,normalized growth,"locus YJR066W, strain TOR1, hits give low values",0.925
same,normalized growth,"locus YKL160W, strain elf1, hits give low values",0.996
same,normalized growth,"locus YKR026C, strain gcn3, hits give low values",1.05
same,normalized growth,"locus YKR091W, strain srl3, hits give low values",1.04
same,normalized growth,"locus YLL001W, strain dnm1, hits give low values",1.04
same,normalized growth,"locus YLL026W, hits give low values",1.01
same,normalized growth,"locus YLL041C, strain sdh2, hits give low values",1.04
same,normalized growth,"locus YLR027C, strain aat2, hits give low values",1.04
same,normalized growth,"locus YLR113W, strain HOG1, hits give low values",1.06
same,normalized growth,"locus YLR221C, strain rsa3, hits give low values",1.02
same,normalized growth,"locus YLR258W, strain gsy2, hits give low values",1.02
same,normalized growth,"locus YLR262C, strain YPT6 (second series), hits give low values",1.06
same,normalized growth,"locus YLR320W, strain mms22, hits give low values",1.03
same,normalized growth,"locus YLR342W, strain FKS1, hits give low values",1.01
same,normalized growth,"locus YLR357W, strain rsc2, hits give low values",1
same,normalized growth,"locus YLR370C, strain arc18, hits give low values",1.06
same,normalized growth,"locus YLR384C, strain iki3, hits give low values",1.01
same,normalized growth,"locus YML120C, strain ndi1, hits give low values",1.03
same,normalized growth,"locus YMR058W, strain fet3, hits give low values",0.851 (active)
same,normalized growth,"locus YMR125W, strain sto1, hits give low values",1.04
same,normalized growth,"locus YMR129W, hits give low values",0.96
same,normalized growth,"locus YMR205C, strain PFK2, hits give low values",0.985
same,normalized growth,"locus YMR231W, strain pep5, hits give low values",1.02
same,normalized growth,"locus YNL071W, strain lat1, hits give low values",1.03
same,normalized growth,"locus YNL183C, strain NPR1, hits give low values",0.936
same,normalized growth,"locus YNL209W, strain ssb2, hits give low values",0.923 (active)
same,normalized growth,"locus YNL248C, strain rpa49, hits give low values",1.07
same,normalized growth,"locus YNL322C, strain KRE1 (second series), hits give low values",1.05
same,normalized growth,"locus YNR049C, strain mso1, hits give low values",1.05
same,normalized growth,"locus YOR001W, strain rrp6, hits give low values",1.06
same,normalized growth,"locus YOR070C, strain gyp1, hits give low values",1.03
same,normalized growth,"locus YOR080W, strain dia2, hits give low values",1.05
same,normalized growth,"locus YOR083W, strain WHI5, hits give low values",1.03
same,normalized growth,"locus YOR106W, strain vam3, hits give low values",0.861 (active)
same,normalized growth,"locus YOR231W, strain MKK1, hits give low values",1.02
same,normalized growth,"locus YOR265W, strain rbl2, hits give low values",1.04
same,normalized growth,"locus YOR270C, strain vph1, hits give low values",1.35 [resistant] (active)
same,normalized growth,"locus YOR290C, strain snf2, hits give low values",1.01
same,normalized growth,"locus YPL051W, strain arl3, hits give low values",0.945
same,normalized growth,"locus YPL078C, strain atp4, hits give low values",1.04
same,normalized growth,"locus YPL106C, strain sse1, hits give low values",1
same,normalized growth,"locus YPL240C, strain hsp82, hits give low values",1.02
same,normalized growth,"locus YPL256C, strain CLN2, hits give low values",1
